Assay results: publication PMC4336329 (PLoS ONE, 2015)
About 14,000 (4.5%) of roughly 310,000 compounds showed an effect of 50% or more. Effects have a minus sign here. Many of the other results were omitted from the sample, so strong results are more common in it than they were.

Biological target: human ether-à-go-go-related gene (hERG) potassium channel (human, UniProt Q12809)
Assay: primary screen, population patch clamp on CHO cells stably expressing hERG; higher = less effect of the substance
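Note: peak tail current of the secondary pulse compared with the same well before compound.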

human ether-à-go-go-related gene (hERG) potassium channel, sequence (Q12809 whole entry, looked up): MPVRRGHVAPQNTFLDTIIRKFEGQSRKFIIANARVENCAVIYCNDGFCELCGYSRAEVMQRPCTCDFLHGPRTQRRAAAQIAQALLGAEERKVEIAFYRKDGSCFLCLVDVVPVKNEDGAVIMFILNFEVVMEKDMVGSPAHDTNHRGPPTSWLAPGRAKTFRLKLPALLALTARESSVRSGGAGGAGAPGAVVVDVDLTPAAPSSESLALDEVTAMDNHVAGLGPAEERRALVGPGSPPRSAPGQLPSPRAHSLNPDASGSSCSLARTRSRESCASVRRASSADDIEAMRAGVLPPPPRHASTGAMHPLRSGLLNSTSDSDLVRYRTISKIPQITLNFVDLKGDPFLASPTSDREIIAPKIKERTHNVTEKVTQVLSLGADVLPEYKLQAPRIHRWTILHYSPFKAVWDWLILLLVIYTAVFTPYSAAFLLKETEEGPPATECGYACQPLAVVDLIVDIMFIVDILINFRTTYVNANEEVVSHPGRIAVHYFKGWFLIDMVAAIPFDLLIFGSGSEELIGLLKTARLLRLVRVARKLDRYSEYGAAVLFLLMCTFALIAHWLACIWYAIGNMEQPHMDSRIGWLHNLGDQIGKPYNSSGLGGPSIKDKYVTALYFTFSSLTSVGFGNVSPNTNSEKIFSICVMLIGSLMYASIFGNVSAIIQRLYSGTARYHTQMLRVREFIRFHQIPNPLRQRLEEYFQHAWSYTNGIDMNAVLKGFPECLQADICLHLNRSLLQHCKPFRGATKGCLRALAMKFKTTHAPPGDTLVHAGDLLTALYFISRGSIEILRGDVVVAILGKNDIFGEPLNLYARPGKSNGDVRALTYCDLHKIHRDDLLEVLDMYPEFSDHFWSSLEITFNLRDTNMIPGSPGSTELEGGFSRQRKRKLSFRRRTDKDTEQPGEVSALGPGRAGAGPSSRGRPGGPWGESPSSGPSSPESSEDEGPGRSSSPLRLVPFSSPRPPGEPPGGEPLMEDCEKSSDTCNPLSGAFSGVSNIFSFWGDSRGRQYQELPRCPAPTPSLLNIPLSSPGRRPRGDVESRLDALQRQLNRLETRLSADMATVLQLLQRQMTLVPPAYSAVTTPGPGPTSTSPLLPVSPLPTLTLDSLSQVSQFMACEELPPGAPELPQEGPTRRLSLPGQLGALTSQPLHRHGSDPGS

SMILES	hERG current change (%, negative = inhibition) at 10uM
O=C(CSc1ccccc1)N1CCN(c2ccc(F)cc2)CC1	10.8%
Cn1c(CCN2CCCCC2)nc2cc(NC(=O)COc3ccccc3)ccc21	-78%
C#Cc1ccc(CN2CCC(N3CCC(C(=O)NCc4ccccn4)CC3)CC2)cc1	-72.2%
O=C(COC(=O)c1cccc(Oc2ccccc2)c1)NCc1ccco1	3.19%
COc1cccc(CNCC(O)COc2ccc(C(=O)c3ccccc3)cc2)c1 (centres unmarked)	-34.7%
CC#CC(=O)N1CCC(C(=O)Nc2ccc(Oc3ccccc3)nc2)CC1	1.55%
COc1ccc(S(=O)(=O)Nc2ccc(Nc3ccccc3)cc2)cc1	5.15%
CC(=O)NC1CCN(CC(=O)Nc2cccc([N+](=O)[O-])c2)CC1	18.7%
Cc1ccc(N(C)S(=O)(=O)c2ccc(-c3cnc(C4CC4)o3)cc2)cc1	8.38%
Cc1cc(C)cc(C(=O)NCCn2cc(SCC(=O)N3CCOCC3)c3ccccc32)c1	-9.88%
COc1ccc(-n2nc(C(=O)NCC(=O)NCCCN3CCCCCC3)c3ccccc3c2=O)cc1Cl	-56%
Cc1ccc2[nH]c3nc(SCCN4CCOCC4)nnc3c2c1	8.91%
CN(C)C(/C=C/Nc1cccc([N+](=O)[O-])c1)=C(C#N)C#N	-11.1%
CC1CCc2c(sc3ncnc(NCCN4CCOCC4)c23)C1 (centres unmarked)	-54.6%
Cc1cccc(C)c1OC1(c2ccccc2)OC(=O)c2ccccc21 (centres unmarked)	10.9%
O=C(O)c1cc(=O)c2cc(Cl)ccc2o1	17.3%
NC(=O)C1CCN(C2=C(NS(=O)(=O)c3ccc(Cl)cc3)C(=O)c3ccccc3C2=O)CC1	-38.3%
Cc1cccc2cc(CN(CCN(C)C)C(=S)NCc3ccco3)c(=O)[nH]c12	-38.9%
CN(Cc1ccco1)C(=O)C1CCCN(c2ncnc3c2nc2n3CCCCC2)C1 (centres unmarked)	5.57%
CCOC(=O)CN1C(=O)CSc2ccccc21	0.699%
O=C(NCC(c1cccs1)N1CCc2ccccc21)c1ccccc1 (centres unmarked)	15.3%
CC(CCN1C(Nc2ccccc2)=NC[C@@H]1C)c1ccccc1 (some centres unmarked)	-52.4%
CCOc1ncccc1C(=O)NNC(=O)c1cccc(S(=O)(=O)Nc2ccc(OC)cc2)c1	6.87%
COCCNC(=O)CSc1nc2cc(OC)c(OC)cc2c(=O)n1Cc1ccco1	-61.2%
CCOC(=O)c1ccc(NC(=O)c2ccc(NC(=O)C3CCCO3)cc2)cc1 (centres unmarked)	17%
Cn1c(C(=O)NCCN2CCCCCC2)cc2c(=O)n(C)c3ccccc3c21	-13.4%
CC1(C)C(c2cccs2)=[N+]([O-])C2(CCCCC/C2=N\O)N1O (centres unmarked)	18.5%

SMILES	hERG current change (%, negative = inhibition) at 10uM
Cc1nc(COc2ccc(C(=O)NCc3ccccc3CN3CCCCC3)cc2)cs1	-52.5%
CSc1cccc(NC(=O)c2cc(S(=O)(=O)N3CCc4ccccc43)cn2C)c1	-12.4%
COCCCNCCOCCOc1ccccc1-c1ccccc1.O=C(O)C(=O)O	-29.4%
CCNC(=O)N1CCC(n2nccc2NC(=O)CCOc2ccccc2)CC1	9.99%
CCOC(=O)Cc1csc(NC(=O)Cc2ccc(C)cc2)n1	-18%
O=C(NCc1ccccc1)C1CCCN(c2ncnc3c2nc2n3CCCCC2)C1 (centres unmarked)	-69.1%
Cc1nc(=O)c(-c2ccccc2)c(C)n1-c1ccc(O)cc1	9.6%
O=C(CSc1c(Cl)cccc1Cl)N1CCC(c2nc3ccccc3s2)CC1	-0.729%
O=c1[nH]c(/C=C/c2ccccc2)c([N+](=O)[O-])c(=O)[nH]1	5.45%
c1ccc(CSc2nnc(-c3ccccn3)n2-c2ccccc2)cc1	-10.6%
COc1ccc(OC)c(C2Nc3ccccc3NC3=C2C(=O)CC(C)(C)C3)c1 (centres unmarked)	15.4%
O=C(O)CCc1ccc(-c2cccs2)n1NC(=O)c1cccs1	22.3%
CCc1ccc(NC(=O)N(CCCN2CCOCC2)Cc2cccs2)cc1	-52.8%
CCc1ccc(N=C2NC(=O)/C(=C/c3ccc(OCC(=O)O)cc3)S2)cc1	14.6%
Br.CCCn1c(=N)n(CC(=O)c2ccc(Cl)c(Cl)c2)c2ccccc21	-51.5%
O=C(CC1C(=O)NCCN1CC1CCCCC1)NCCc1ccc(F)cc1 (centres unmarked)	-51.6%
O=C(c1cc(COc2ccc(F)cc2Cl)on1)N1CCCCC1c1cccnc1 (centres unmarked)	-41.8%
O=C(CN1C(=O)NC2(CCCCC2)C1=O)Nc1cc(C(F)(F)F)ccc1N1CCCCC1	-1.7%
O=CN1CCCN(Cc2nc(-c3cccc(Cl)c3)no2)CC1	-13.3%
Cc1[nH][nH]c(=O)c1C(c1cc([N+](=O)[O-])ccc1O)c1c(C)[nH][nH]c1=O	-62.5%
Cc1ccc(C)c(-n2cc(CNCCCn3cccn3)c(-c3ccccc3)n2)c1	-64.9%
COc1ccc(Oc2ncnc3sccc23)cc1	1.8%
COc1ccc(CN2C(=O)CCC2(C)C(=O)NC2CCCCCC2)cc1 (centres unmarked)	-13.8%
COC(=O)c1c(C)[nH]c(C=O)c1-c1ccccc1	10.3%
COc1cc(NC(=O)C2CCCN(c3ncnc4c3nc3n4CCCCC3)C2)cc(OC)c1OC (centres unmarked)	-6.46%
COc1ccc(C2c3[nH]c4ccccc4c3CCN2Cc2ccoc2)c(F)c1 (centres unmarked)	-36.9%
Cc1ccc(Nc2nc(=O)[nH]nc2C)cc1	-9.45%

SMILES	hERG current change (%, negative = inhibition) at 10uM
COc1ccc(-c2nnc(SCC(N)=O)n2N)cc1	6.29%
CC(=O)N(c1ccccc1)c1nc(C)cc(C)c1C#N	12.1%
O=C(CNc1cccc(S(=O)(=O)N2CCOCC2)c1)Nc1ccc(C(F)(F)F)cc1	-44.2%
COc1cc(Cl)c(C)cc1NC(=O)CSc1cc(Cl)ccc1Cl	7.31%
O=C(Nc1cccc(-c2csc(Nc3ccccc3)n2)c1)c1ccccc1	2.4%
CCN1CCCC1CN(Cc1cc2ccc(C)cc2[nH]c1=O)C(=S)Nc1ccccc1OC (centres unmarked)	46.7%
OCCN=C1CCCc2c1[nH]c1ccc(Br)cc21	6.45%
Cc1nc2cc(C(F)(F)F)ccc2n1C1CCN(Cc2nnnn2CCc2ccccc2)CC1	-68.4%
CCOC(=O)C1CCN(C(=O)CNC(=O)Cn2c(C)cc3ccccc3c2=O)CC1	6.61%
O=C(CN1C(=O)/C(=C/c2c(F)cccc2Cl)Oc2ccccc21)NCc1ccco1	10.9%
CCc1noc(C)c1C(=O)OC(C)C(=O)Nc1cc([N+](=O)[O-])ccc1OC (centres unmarked)	-53.1%
Cc1ccc(CN2CCN(Cc3ccccn3)CC2CCO)cc1 (centres unmarked)	-47.9%
CCc1ccc(CN(C)C(=O)c2cc(S(=O)(=O)N3CCOCC3)ccc2N2CCCC2)cc1	-50.1%
COc1ccccc1NC(=O)CSc1nnc(CNC(=O)COc2ccc(Cl)cc2)o1	-43.7%
COc1ccc(S(=O)(=O)Cc2ccc(C(=O)N3CCN(c4cccc(C)c4C)CC3)o2)cc1	-30.6%
CCC(C)NC(=O)CN(C1CCCCC1)S(C)(=O)=O (centres unmarked)	9.11%
COc1ccc(C(=O)Oc2c(C)occc2=O)cc1OC	9.93%
NC(=O)c1ccccc1NC(=O)CSc1cn[nH]n1	13.2%
COc1ccc(Cl)cc1NC(=O)CSc1nnc(C)c(=O)n1N	2.48%
Cc1ccc(OCCOc2cccc(Br)c2)c([N+](=O)[O-])n1	0.558%
CC(C)(C)C(=O)NC1CCSC1=O (centres unmarked)	8.46%
COc1ccc(-c2csc(N3CCN(S(=O)(=O)c4ccc5c(c4)NC(=O)CO5)CC3)n2)cc1	17.2%
CCn1cc(C(=O)O)c(=O)c2cc(F)c(N3CCN(C(=S)NC(=O)c4cccc(F)c4)CC3)cc21	5.44%
O=C(N/N=C/c1coc2ccc(Cl)cc2c1=O)c1ccncc1	6.28%
CCCCn1c(SCc2nnc(-c3ccccc3)o2)nc2c1c(=O)n(C)c(=O)n2C	-56%
Cc1cc(OCCN2CCCC2)cc(C(C)C)c1.O=C(O)C(=O)O	-0.795%
